# Assay results from article PMC8384837, “Expanding the binding specificity for RNA recognition by a PUF domain”.
# Assays:
# Assay in all cases: yeast three-hybrid, YBZ-1, SC-Leu-His + 0.5 mM 3-AT, 4 days
# Settings in all cases: tags: N-Gal4 AD-HA kept; label: inside an RPR1-promoter hybrid RNA with tandem MS2 sites; ssRNA
# PUM1 PUF domain R6-GWE = target: T1, PUM1 PUF domain R6-GWE (Homo sapiens, UniProt Q14671 828-1176, N1043G;Y1044W;Q1047E)
# T1 sequence: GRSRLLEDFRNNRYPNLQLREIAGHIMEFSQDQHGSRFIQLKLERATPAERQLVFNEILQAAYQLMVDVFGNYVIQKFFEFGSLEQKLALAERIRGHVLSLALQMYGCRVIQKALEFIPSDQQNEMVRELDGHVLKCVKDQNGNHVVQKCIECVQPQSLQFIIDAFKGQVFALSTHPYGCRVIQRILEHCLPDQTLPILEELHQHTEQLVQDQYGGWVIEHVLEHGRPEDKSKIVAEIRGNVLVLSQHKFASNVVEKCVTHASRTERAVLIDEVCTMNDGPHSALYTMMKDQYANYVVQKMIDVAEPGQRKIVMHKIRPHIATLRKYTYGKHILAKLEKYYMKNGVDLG
# In short: (§1)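 Each repeat of the Pumilio-1 PUF domain was randomized at its three base-contacting residues, and these libraries were co-expressed from a centromeric plasmid with matching RNA elements in strain YBZ-1. After four days on SC-Leu (input) or SC-Leu-His + 0.5 mM 3-AT (selection), the repeat regions were PCR-amplified and Illumina-sequenced. The interaction score compares variant frequency between input and selection as a log change, computed in log2 with a pseudocount of 1 for absent variants.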
# PUM1 PUF domain R8-GYR = PUM1 PUF domain R8-GYR (Homo sapiens, UniProt Q14671 828-1176, N1122G;Q1126R)
# In short: as §1
# PUM1 PUF domain R4-DFL = PUM1 PUF domain R4-DFL (Homo sapiens, UniProt Q14671 828-1176, N971D;H972F;Q975L)
# In short: as §1
# PUM1 PUF domain R3-PHH = PUM1 PUF domain R3-PHH (Homo sapiens, UniProt Q14671 828-1176, C935P;R936H;Q939H)
# In short: as §1
# PUM1 PUF domain R8-RHW = PUM1 PUF domain R8-RHW (Homo sapiens, UniProt Q14671 828-1176, N1122R;Y1123H;Q1126W)
# In short: as §1
# PUM1 PUF domain R8-KRK = PUM1 PUF domain R8-KRK (Homo sapiens, UniProt Q14671 828-1176, N1122K;Y1123R;Q1126K)
# In short: as §1
# PUM1 PUF domain R8-RFY = PUM1 PUF domain R8-RFY (Homo sapiens, UniProt Q14671 828-1176, N1122R;Y1123F;Q1126Y)
# In short: as §1
# PUM1 PUF domain R4-PYS = PUM1 PUF domain R4-PYS (Homo sapiens, UniProt Q14671 828-1176, N971P;H972Y;Q975S)
# In short: as §1
# PUM1 PUF domain R1-YGR = PUM1 PUF domain R1-YGR (Homo sapiens, UniProt Q14671 828-1176, S863Y;R864G;Q867R)
# In short: as §1
# PUM1 PUF domain R1-RCT = PUM1 PUF domain R1-RCT (Homo sapiens, UniProt Q14671 828-1176, S863R;R864C;Q867T)
# In short: as §1
sequence,measurement,setting,value
GGCUAGAACUAGUGGAUCCCCCGGCGCCCGGCGGCUCGAGCCCGGGUAAGUGGAAAUAGUCUGCAUGCCGCCGGGCGCCAUGCCUGCAGGUCGACUCUAGAAAACAUG,binding signal,PUM1 PUF domain R6-GWE,5.02 log2 enrichment (interaction score)
GGCUAGAACUAGUGGAUCCCCCGGCGCCCGGCGGCUCGAGCCCGGGUAAGUGUAAAUAGUCUGCAUGCCGCCGGGCGCCAUGCCUGCAGGUCGACUCUAGAAAACAUG,binding signal,PUM1 PUF domain R8-GYR,5.16 log2 enrichment (interaction score)
same,binding signal,PUM1 PUF domain R4-DFL,5.04 log2 enrichment (interaction score)
same,binding signal,PUM1 PUF domain R3-PHH,4.19 log2 enrichment (interaction score)
same,binding signal,PUM1 PUF domain R8-RHW,2.9 log2 enrichment (interaction score)
same,binding signal,PUM1 PUF domain R8-KRK,3.65 log2 enrichment (interaction score)
GGCUAGAACUAGUGGAUCCCCCGGCGCCCGGCGGCUCGAGCCCGGGUAAGUGUAAUUAGUCUGCAUGCCGCCGGGCGCCAUGCCUGCAGGUCGACUCUAGAAAACAUG,binding signal,PUM1 PUF domain R3-PHH,2.2 log2 enrichment (interaction score)
GGCUAGAACUAGUGGAUCCCCCGGCGCCCGGCGGCUCGAGCCCGGGUAAGCGUAAAUAGUCUGCAUGCCGCCGGGCGCCAUGCCUGCAGGUCGACUCUAGAAAACAUG,binding signal,PUM1 PUF domain R8-GYR,5.09 log2 enrichment (interaction score)
same,binding signal,PUM1 PUF domain R8-RHW,4.05 log2 enrichment (interaction score)
same,binding signal,PUM1 PUF domain R8-KRK,4.95 log2 enrichment (interaction score)
same,binding signal,PUM1 PUF domain R8-RFY,5.49 log2 enrichment (interaction score)
GGCUAGAACUAGUGGAUCCCCCGGCGCCCGGCGGCUCGAGCCCGGGUAAGUGUACAUAGUCUGCAUGCCGCCGGGCGCCAUGCCUGCAGGUCGACUCUAGAAAACAUG,binding signal,PUM1 PUF domain R4-PYS,5.7 log2 enrichment (interaction score)
GGCUAGAACUAGUGGAUCCCCCGGCGCCCGGCGGCUCGAGCCCGGGUAAGUGUAAAUUGUCUGCAUGCCGCCGGGCGCCAUGCCUGCAGGUCGACUCUAGAAAACAUG,binding signal,PUM1 PUF domain R1-YGR,6.42 log2 enrichment (interaction score)
same,binding signal,PUM1 PUF domain R1-RCT,4.25 log2 enrichment (interaction score)
